# Screening data: PubChem, The Scripps Research Institute Molecular Screening Center
# Shown are actives, neighbours in structure and some others; about 4.1% of the full set was active somewhere.
# DAX1 inh-1 = inhibitors of human orphan nuclear receptor DAX1 (NR0B1). HEK293 Gal4-DAX1 luciferase reporter, luminescence. inhibition, % at 6.75 µM. 340,000 compounds, 0.99% hits. AID 504766;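 active = inhibition above the mean over all tested compounds plus 3 SD, cut at about 4.2% in these data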;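 note: 0% = DAX1-transfected cells with DMSO and 100% = empty-vector control cells with DMSO; inhibition shows as a rise in luminescence from relieved DAX1 repression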
# Target sequence (P51843 207-470 limits assumed): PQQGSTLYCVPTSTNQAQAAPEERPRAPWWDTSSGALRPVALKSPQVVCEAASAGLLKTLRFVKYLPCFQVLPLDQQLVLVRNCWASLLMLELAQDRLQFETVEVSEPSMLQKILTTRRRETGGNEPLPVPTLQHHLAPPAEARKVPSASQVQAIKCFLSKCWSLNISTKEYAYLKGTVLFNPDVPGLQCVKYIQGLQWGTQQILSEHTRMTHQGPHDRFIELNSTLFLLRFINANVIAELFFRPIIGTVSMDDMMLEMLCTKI
# hcDAF-12 act = H. contortus DAF-12 activation, primary screen | activation, % at 6.8 µM | HEK293 hcDAF-12 lit1-tk-luc reporter, luminescence; 0% DMSO, 100% Δ7-dafachronic acid | 370,000 compounds, 1.4% hits;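 active = activation above the mean of all tested compounds plus 3 SD, cut at about 5.5% in these data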;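 note: 100% = response to 3 µM Δ7-dafachronic acid high control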
# DAX1 inh-2 = inhibitors of DAX1 repression of SF-1 activated StAR promoter. HEK293T StAR-luciferase reporter, SF-1/DAX-1 repression relief. inhibition, % at 6.8 µM. 370,000 compounds, 1.1% hits. AID 652010;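 active = inhibition above the mean over all tested compounds plus 3 SD, cut at about 3.6% in these data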;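 note: 0% = DAX-1 cells with DMSO and 100% = cells lacking DAX-1 with DMSO; higher inhibition means more luminescence from relief of DAX-1 repression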
# ssDAF12 agonist = activates DAF-12 receptor from parasite S. stercoralis | HEK293 ssDAF-12/GRIP1 lit1-tk-luc reporter, luminescence; % of 3 µM dafachronic acid response | activation, % at 6.8 µM | 370,000 compounds, 1% hits;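 active = activation above the mean over all tested compounds plus 3 SD, cut at about 0.9% in these data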;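 note: 0% = DMSO-only wells and 100% = 3 µM delta7-dafachronic acid wells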
# hgDAF-12 ag = agonists of H. glycines DAF-12 nuclear receptor. HEK293 GAL4-hgDAF12 UAS-luciferase reporter, agonist luminescence; normalized to butyrate control. activation, % at 6.8 µM. 370,000 compounds, 1.8% hits. AID 687014;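 active = activation above a cutoff set at the mean of all screened compounds plus 3 SD, cut at about 10% in these data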;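 note: 0% = DMSO wells and 100% = sodium butyrate wells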
# DAX1 conf = NR0B1 (human) inhibition, confirmation; shares compounds with DAX1 inh-2; HEK293T StAR-promoter luciferase reporter, SF-1/DAX-1 repression; inhibition, % at 6.8 µM; 2,400 compounds, 87% hits; AID 652134;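 active = inhibition above the average of every tested compound plus 3 SD, cut at about 3.8% in these data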;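 note: 0% = DAX-1 cells with DMSO and 100% = no DAX-1 control cells with DMSO; active compounds raise luminescence by relieving repression of the StAR reporter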
# Target sequence (P51843 whole entry, looked up): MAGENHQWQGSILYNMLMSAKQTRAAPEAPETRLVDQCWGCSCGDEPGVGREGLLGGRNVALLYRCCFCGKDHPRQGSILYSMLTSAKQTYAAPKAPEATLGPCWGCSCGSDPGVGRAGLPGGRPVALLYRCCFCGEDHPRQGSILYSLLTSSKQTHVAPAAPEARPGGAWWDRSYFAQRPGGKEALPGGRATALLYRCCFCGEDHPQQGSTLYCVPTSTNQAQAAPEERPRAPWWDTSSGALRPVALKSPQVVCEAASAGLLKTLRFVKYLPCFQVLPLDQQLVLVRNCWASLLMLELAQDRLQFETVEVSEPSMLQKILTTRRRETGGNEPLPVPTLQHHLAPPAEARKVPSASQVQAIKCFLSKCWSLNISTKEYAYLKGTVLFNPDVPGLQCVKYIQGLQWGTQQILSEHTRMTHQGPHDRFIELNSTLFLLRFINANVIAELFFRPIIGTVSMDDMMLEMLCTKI
# SF1 mutant ctr = nonselective inhibitor or artifact in SF-1 mutant DAX1 counter-screen; shares compounds with DAX1 inh-2; HEK293 StAR-luciferase, SF-1 AF2 mutant, luminescence; inhibition, % at 6.8 µM; 2,400 compounds, 78% hits; AID 652136;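 active = inhibition above the mean of all tested compounds plus 3 SD, cut at about 3% in these data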;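 note: 0% = DAX-1 transfected cells with DMSO and 100% = cells without DAX-1 with DMSO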
# LXR ag = activates human LXR-beta, counter-screen for hcDAF-12 agonists. shares compounds with hcDAF-12 act. HEK293 Gal4-LXR tk-luc reporter, luminescence, 24 h; normalized: DMSO 0%, positive control 100%. activation, % at 6.8 µM. 3,400 tested, under 10 active. AID 743027;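 active = mean percent activation of the reporter above a cutoff set as the average over tested compounds plus their standard deviation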
# hcDAF12 conf = confirmation of H. contortus DAF-12 agonists; shares compounds with hcDAF-12 act; activation, % at 6.8 µM; HEK293 hcDAF-12 lit1-tk-luc reporter, luminescence; % of Δ7-dafachronic acid response; 3,400 compounds, 61% hits;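 active = mean activation across triplicate tests above the threshold derived from the earlier primary screen, cut at about 5.5% in these data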;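 note: 0% = DMSO only wells and 100% = 3 µM Δ7-dafachronic acid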
# hgDAF12 conf = hgDAF-12 agonism, confirmation assay. shares compounds with hgDAF-12 ag. HEK293 GAL4-hgDAF12 luciferase reporter, agonist mode; percent of butyrate response. activation, % at 6.8 µM. 3,300 compounds, 80% hits. AID 743050;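 active = mean activation over triplicate wells above the hit cutoff derived from the earlier primary screen, cut at about 11% in these data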;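 note: 0% = DMSO low control and 100% = 2 mM sodium butyrate high control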
# LXRb DAF12 ctr = activates human LXR-beta, counter-screen for DAF-12 agonists; shares compounds with hgDAF-12 ag; activation, % at 6.8 µM; 3,300 tested, under 10 active; HEK293 Gal4-LXR luciferase reporter, 24 h;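 active = mean activation of the triplicate above a set limit carried over from the primary screen, none filed active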
# Starred values were filed as active, the others as inactive; . = no result shown.
SMILES,DAX1 inh-1,hcDAF-12 act,DAX1 inh-2,ssDAF12 agonist,hgDAF-12 ag,LXR ag,hcDAF12 conf,others
Cc1ccc(NC(=O)c2ccc(C)cc2)cc1,-1.9,7.8*,2.8,0.5,13.9*,1.1,5.7*,hgDAF12 conf=21.4*;LXRb DAF12 ctr=1.1
COc1ccc2c(c1)CC/C(=C/c1ccco1)C2=O,2.3,8.6*,4.2*,0.2,15.6*,1.9,6.2*,hgDAF12 conf=15.7*;LXRb DAF12 ctr=0.9
Cc1ccc(NC(=O)N2CCc3ccccc32)cc1C,-2.2,14.9*,7.4*,1.2*,15.6*,2.2,9.4*,DAX1 conf=16.5*;SF1 mutant ctr=8.4*;hgDAF12 conf=24.5*;LXRb DAF12 ctr=1.2
Cc1ccn2c(Cc3ccccc3)c(-c3ccc(Br)cc3)nc2c1,1.6,1.3,8.4*,0.0,16.9*,.,.,DAX1 conf=5.3*;SF1 mutant ctr=0.8;hgDAF12 conf=2.0;LXRb DAF12 ctr=0.2
Cc1nc2ccc(OC(=O)c3ccccc3)cc2s1,1.1,-0.6,-0.1,-1.1,2.7,.,.,
CCOC(=O)N1CCN(C(=O)C[C@H]2C[C@@]3(C(=O)OC)C(=C[C@H](C(C)(C)C)O[C@@H]3C)N(Cc3cccc4ccccc34)C2=O)CC1,.,-0.6,-0.7,-1.1,-1.4,.,.,
CN(C)CCN(C(=O)c1cccs1)c1nc2cc3c(cc2s1)OCCO3,1.1,7.0*,5.1*,1.4*,4.2,0.5,1.6,DAX1 conf=4.7*;SF1 mutant ctr=5.0*
CSCc1ccc(C(=O)NCc2ccc(C)cc2)cc1,-0.7,3.9,0.9,-0.9,-1.7,.,.,
Cc1ccc2c(c1)C1CS(=O)(=O)N(CC(C)C)C(=O)N1C2 (configuration not stated),.,3.5,2.6,-1.0,8.7,.,.,
CC(C)(C)OC(=O)NCCc1onc(-c2cccc([N+](=O)[O-])c2)c1C(=O)O,-0.4,1.4,2.2,0.6,3.1,.,.,
C[C@H]1[C@H](N(Cc2ccccc2)Cc2ccccc2)CC[C@@]23CCCN2C(=O)CCC[C@@H]13,.,-1.4,.,-1.4,-2.1,.,.,
Oc1ccccc1-c1cc(-c2ccc3c(c2)OCCO3)n[nH]1,0.5,8.9*,5.9*,1.0*,13.3*,2.3,11.9*,DAX1 conf=6.0*;SF1 mutant ctr=1.6;hgDAF12 conf=24.3*;LXRb DAF12 ctr=1.3
NC(=O)c1ccsc1NC(=O)c1coc2ccccc2c1=O,1.2,1.1,4.7*,-0.3,13.7*,.,.,DAX1 conf=11.8*;SF1 mutant ctr=3.7*;hgDAF12 conf=19.0*;LXRb DAF12 ctr=0.7
Cc1cc(C)n(-c2ccc(C(=O)Nc3cccnc3Cl)cc2)n1,-0.4,-1.2,-0.1,-1.8,1.2,.,.,
CCOCCOC(=O)Cn1cnc2scc(-c3ccc(C)cc3)c2c1=O,1.7,-0.2,-0.8,-1.4,-2.3,.,.,
CSc1nc(-c2ccc(Cl)cc2)nc(N)c1C#N,.,4.3,0.3,0.2,0.0,.,.,
CN(C)c1ccc(C(=S)NCc2ccco2)cc1,-1.6,7.5*,5.2*,0.9*,15.9*,1.6,10.3*,DAX1 conf=11.5*;SF1 mutant ctr=5.6*;hgDAF12 conf=20.3*;LXRb DAF12 ctr=1.0
COC(=O)[C@]12C[C@H](CC(=O)N3CCOCC3)C(=O)N(CCC3=CCCCC3)C1=C[C@H](COCc1ccccc1)O[C@@H]2C,.,-1.8,-1.3,-1.4,-0.3,.,.,
CCc1ccc(NC(=O)c2cnn(-c3ccccc3)c2C)cc1,-0.9,4.9,6.1*,1.1*,14.8*,.,.,DAX1 conf=11.1*;SF1 mutant ctr=6.0*;hgDAF12 conf=18.9*;LXRb DAF12 ctr=0.8
CCOC(=O)c1cc(-c2ccc3c(c2)OCCO3)n[nH]1,5.8*,5.3,5.3*,-0.1,19.1*,.,.,DAX1 conf=12.6*;SF1 mutant ctr=9.9*;hgDAF12 conf=17.1*;LXRb DAF12 ctr=0.8
CN(C)c1cccc(-c2cnc(N3CCC(C(N)=O)CC3)s2)c1,.,6.7*,.,1.8*,16.5*,1.8,6.0*,hgDAF12 conf=18.6*;LXRb DAF12 ctr=1.3
CC(C)Cn1c(-c2cccs2)nc2ccccc21,-1.9,-0.5,-0.5,-0.6,1.9,.,.,
Cc1cc(NC(=O)c2ccc3nccnc3c2)ccc1Br,1.6,4.7,5.6*,0.9,16.0*,.,.,DAX1 conf=7.6*;SF1 mutant ctr=4.7*;hgDAF12 conf=14.8*;LXRb DAF12 ctr=0.8
CCN1CCCCC(NC(=O)c2ccccc2C)C1=O (configuration not stated),.,1.1,0.7,-0.6,3.2,.,.,
Clc1ccccc1-c1nn2c(-c3cc(-c4ccccc4)n[nH]3)nnc2s1,.,-2.2,-0.6,-1.8,-2.1,.,.,
SMILES,DAX1 inh-1,hcDAF-12 act,DAX1 inh-2,ssDAF12 agonist,hgDAF-12 ag,LXR ag,hcDAF12 conf,others
COC(=O)[C@H](C(C)C)N1Cc2nnn(Cc3ccc(C)cc3)c2-c2cc(F)ccc2S1(=O)=O,.,-0.3,-0.6,-1.2,-3.1,.,.,
Cc1ccnc(NC(=O)COc2ccccc2[N+](=O)[O-])c1,0.4,7.4*,4.9*,1.1*,14.3*,1.3,4.1,DAX1 conf=12.5*;SF1 mutant ctr=5.2*;hgDAF12 conf=11.5*;LXRb DAF12 ctr=0.9
Cc1cc2nc(C(C)(C)C)c(Cc3cccc(Cl)c3)n2c(C)c1Br,.,2.6,0.2,-0.6,2.4,.,.,
Oc1[nH]c2ccccc2c1C=Nc1ccc2c(c1)OCO2,5.1*,7.0*,6.6*,0.7,16.9*,1.3,6.8*,DAX1 conf=16.3*;SF1 mutant ctr=8.2*;hgDAF12 conf=19.1*;LXRb DAF12 ctr=0.9
Cc1ccnc(NC(=O)c2cccc(S(=O)(=O)N3CCCc4ccccc43)c2)c1,0.4,5.2,7.7*,0.2,13.2*,.,.,DAX1 conf=9.1*;SF1 mutant ctr=6.4*;hgDAF12 conf=12.3*;LXRb DAF12 ctr=0.5
N#Cc1ccsc1NC(=O)COC(=O)c1ccc(NC(N)=O)cc1,1.2,8.0*,6.0*,0.5,16.8*,0.8,5.6*,DAX1 conf=9.7*;SF1 mutant ctr=7.1*;hgDAF12 conf=15.5*;LXRb DAF12 ctr=0.6
CC(OC(=O)c1ccc2c(c1)C(=O)N(Cc1ccncc1)C2=O)C(=O)Nc1cccc(Cl)c1Cl (configuration not stated),0.9,2.8,0.2,-1.3,-1.1,.,.,
O=c1c2cc(-c3ccccc3)sc2nc2n1CCC2,.,3.7,5.4*,0.1,19.6*,.,.,DAX1 conf=14.9*;SF1 mutant ctr=7.7*;hgDAF12 conf=18.3*;LXRb DAF12 ctr=0.8
Cc1ccc(-c2nc3ccc(C)cn3c2Cc2ccsc2)cc1,.,5.5,10.7*,0.1,17.3*,.,.,DAX1 conf=7.0*;SF1 mutant ctr=3.0*;hgDAF12 conf=1.3;LXRb DAF12 ctr=0.5
COc1cccc(C(=O)Nc2ccncc2)c1OC,-1.1,-1.5,0.0,-1.1,-1.0,.,.,
Cc1ccc(O)c(NC(=S)NC(=O)/C=C/c2ccccc2)c1,1.5,-0.3,-0.2,-1.3,-1.3,.,.,
COC(=O)c1ccc(NC(=O)Nc2ccc3c(c2)nc(C)n3C)cc1,-0.3,-3.2,-1.1,-1.3,2.5,.,.,
